Assay outcomes (PubChem BioAssay)
This is a sample that favours compounds with a hit; in the whole collection about 3.4% have one here.
PP5 primary: PP5 (human) phosphatase inhibition. P53041. purified PP5c, OMFP substrate fluorescence. inhibition, % at 6.7 µM. actives 0.18% (n = 320,000). AID 1987;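 active means inhibition above the campaign's mean inhibition across all tested compounds plus 3 SD, cut at about 9.5% in these data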;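 further: 0% = DMSO only and 100% = 100 µM cantharidin control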
Target sequence (P53041 whole entry, looked up): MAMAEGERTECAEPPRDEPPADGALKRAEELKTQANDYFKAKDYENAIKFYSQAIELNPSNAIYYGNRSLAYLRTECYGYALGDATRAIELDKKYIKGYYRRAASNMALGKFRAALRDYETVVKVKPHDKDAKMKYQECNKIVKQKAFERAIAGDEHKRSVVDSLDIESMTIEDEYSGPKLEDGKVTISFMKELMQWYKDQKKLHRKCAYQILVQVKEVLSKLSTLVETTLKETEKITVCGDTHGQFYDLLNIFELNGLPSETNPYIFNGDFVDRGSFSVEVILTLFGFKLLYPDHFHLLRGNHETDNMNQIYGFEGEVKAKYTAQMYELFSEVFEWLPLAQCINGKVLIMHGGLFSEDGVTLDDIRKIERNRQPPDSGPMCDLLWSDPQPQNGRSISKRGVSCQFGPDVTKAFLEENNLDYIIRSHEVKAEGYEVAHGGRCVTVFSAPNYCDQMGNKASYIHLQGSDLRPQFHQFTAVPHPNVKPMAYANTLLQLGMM
PAFAH1B2 inh: PAFAH1B2 (human) inhibition; P68402; recombinant PAFAH1B2, FP-rhodamine activity probe, fluorescence polarization; inhibition, % at 3.39 µM; actives 1.2% (n = 340,000); AID 492953;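 active means inhibition above the mean of all tested compounds plus 3 SD, cut at about 24% in these data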;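 further: 0% = enzyme with DMSO and 100% = wells lacking PAFAH1B2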
PP1 inh: counter-screen for PP5 inhibitors: inhibitors of human PP1-alpha | actives 0.9% (n = 320,000) | P62136 | inhibition, % at 6.7 µM | purified PP1alpha, OMFP fluorescence;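 active means inhibition above the mean inhibition of all tested compounds plus 3 SD, computed separately for each screening campaign, cut at about 15% in these data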
PAFAH1B3 inh: PAFAH1B3 (human) inhibition; inhibition, % at 3.39 µM; recombinant PAFAH1B3, FP-rhodamine probe, fluorescence polarization; AID 492972; Q15102; actives 0.28% (n = 340,000);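 active means inhibition above the screen-wide average of all tested compounds plus 3 SD, cut at about 25% in these data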;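 further: 0% = enzyme with DMSO only and 100% = wells lacking PAFAH1B3 protein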
pPAFAH FP inh: pPAFAH (human) enzyme inhibition; Q13093; recombinant pPAFAH, FP-rhodamine probe fluorescence polarization; inhibition, % at 3.39 µM; actives 1.5% (n = 330,000);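 active means inhibition above the mean inhibition across the screen plus 3 SD, cut at about 25% in these data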;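 further: inhibitors block binding of the rhodamine activity-based probe so polarization drops; 0% = enzyme with DMSO and 100% = wells lacking pPAFAH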
PAFAH2 inh: PAFAH2 (human) inhibition; recombinant PAFAH2, FP-rhodamine activity probe, fluorescence polarization; inhibition, % at 3.39 µM; actives 0.99% (n = 340,000); AID 492956;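 active means inhibition above the mean over all tested compounds plus 3 SD, cut at about 30% in these data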;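 further: inhibitors block probe labeling of enzyme so polarization drops; 0% = enzyme with DMSO and 100% = wells lacking PAFAH2 protein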
Numbers without * were called inactive; x = no result given.

SMILES	PP5 primary	PAFAH1B2 inh	PP1 inh	PAFAH1B3 inh	pPAFAH FP inh	PAFAH2 inh
CCc1cc2c(CN(C)Cc3ccccc3F)cc(=O)oc2cc1O	1.7	28.2*	6.2	4.0	-0.2	-5.3
CCN(c1ccccc1)S(=O)(=O)c1cc(C(=O)O)ccc1C	-1.5	52.7*	-5.2	16.1	14.8	15.8
CCOC(=O)c1c(C)oc2c1cc(NS(=O)(=O)c1ccc(C(=O)O)cc1)c1ccccc12	0.5	4.1	1.6	7.5	29.4*	9.6
O=C(Nc1ccc(NS(=O)(=O)c2ccccc2)cc1)c1ccccc1Cl	x	6.4	x	2.6	24.7*	5.7
CCN(CC)C(=O)CSc1nc(-c2cccs2)cc(-c2cccs2)c1C#N	-0.1	1.7	15.7*	3.1	3.5	-10.2
COc1ccc(NS(=O)(=O)c2ccc(Cl)c(NC(=O)c3cccnc3Cl)c2)cc1	0.5	2.0	-3.6	0.0	29.6*	5.1
COc1ccc(NS(=O)(=O)c2cccc(C(=O)NNC(=O)c3cc(S(N)(=O)=O)ccc3OC)c2)cc1	0.0	-1.3	-1.2	-2.9	24.8*	0.3
O=C(O)C1C2C=CC3(CN(C/C=C/c4ccccc4)C(=O)C13)O2 (stereo not drawn)	-0.2	2.9	-3.3	-2.4	30.6*	7.6
CCOc1ccc(C(=O)NCCCN(CC)CC)cc1	-3.8	0.8	-2.4	1.3	3.6	0.1
NC(=O)CC(NC(=O)Cc1ccc(Br)cc1)c1ccc(NCc2ccccn2)c([N+](=O)[O-])c1 (stereo not drawn)	3.0	18.0	0.2	8.6	3.2	8.2
COc1ccc(NS(=O)(=O)c2cccc(C(=O)N3CCCCCC3)c2)cc1	-1.4	8.0	-4.7	9.1	31.1*	-1.1
CCN(CC)c1ccc(-c2sc(Nc3ccccc3)n[n+]2-c2ccc(F)cc2)cc1	3.8	-5.7	17.3*	-0.4	3.6	-0.3
CC(=NNC(=O)c1ccc(NS(=O)(=O)c2ccc(Br)cc2)cc1)c1cccnc1	x	29.2*	x	4.2	7.2	-1.3
Cc1ccc(S(=O)(=O)N2CCC(C)CC2)cc1[N+](=O)[O-]	x	18.7	x	-3.0	x	-10.2
Cc1csc(NC(=O)c2cc(C)nc3ccccc23)n1	-3.1	1.7	-4.9	-0.7	-5.1	-5.7
Cc1c(Cl)cccc1NC(=O)COc1ccc(S(=O)(=O)N2CCOCC2)cc1	-1.5	5.2	-0.2	2.4	2.6	1.4
CC(C)C(NC(=O)OCc1ccccc1)C(=O)OCC(=O)N1CCCCC1 (stereo not drawn)	0.6	5.4	-1.5	5.9	-1.5	1.1
CN(C)CC/C=C1/c2ccccc2COc2ccccc21	-1.2	x	-0.9	x	1.0	x
COC(=O)C1C2C=CC(C3CC23)C1C(=O)OCC(=O)c1ccccc1 (stereo not drawn)	1.5	2.5	4.4	-0.3	3.0	-2.4
O=C1/C(=C\c2ccco2)SC(=S)N1C1CCCCC1	1.5	x	-3.1	x	32.6*	x
Cc1ccc(-n2nc(C(=O)N3CCOCC3)cc2-c2ccc(Cl)cc2)cc1	6.8	4.8	2.6	0.9	7.0	2.1
CCN(CC)CCN(Cc1cc2cc3c(cc2[nH]c1=O)OCCO3)C(=O)NC1CCCCC1	2.4	5.1	-6.1	5.0	3.3	-3.4
CCOC(=O)C1=C(C)NC(C)=C(C(=O)OCC)C1C(=O)OCC(=O)NC(C)c1ccccc1 (stereo not drawn)	x	1.9	x	4.8	x	2.4
CCOc1ccc(NC(=O)CSc2ccc(-c3ccccn3)nn2)cc1	-1.1	7.4	-3.0	3.1	5.7	0.7
COc1cccc(-c2nnc(Nc3nc4c(F)cccc4s3)o2)c1	0.3	14.1	5.0	9.0	29.4*	25.1
SMILES	PP5 primary	PAFAH1B2 inh	PP1 inh	PAFAH1B3 inh	pPAFAH FP inh	PAFAH2 inh
Cc1csc(NC(=O)c2cc(-c3ccco3)nc3ccccc23)n1	2.6	-2.6	10.1	-1.1	25.2*	-1.6
Cc1oc(-c2ccccc2F)nc1CS(=O)CC(=O)NCc1ccccn1 (stereo not drawn)	2.0	-2.6	-4.7	1.8	6.3	-4.5
O=C(CSc1nnc(-c2ccc(F)cc2)c2ccccc12)Nc1cccc(Cl)c1	-1.8	-9.2	15.7*	-9.7	-5.5	-11.4
CC[C@@]1(c2ccccc2)C(=O)N(C(=O)OC)N1C(=O)OC	3.2	2.3	-4.5	4.3	1.6	-2.3
O=c1c2ccccc2cnn1Cc1ccc(Cl)c(Cl)c1	0.9	-4.3	2.4	6.2	3.2	-14.9
COc1ccc(NS(=O)(=O)c2cccc(-c3nnc4n3CCCCC4)c2)cc1	1.6	-0.2	9.2	3.5	28.5*	5.0
